High-throughput results (PubChem)
Shown are actives, neighbours in structure and some others; about 21% of the full set was active somewhere.
IL1B secr inh: blocks inflammasome-driven IL-1 beta release. THP-1 LPS/ATP IL-1B secretion, AlphaLISA, 16 h; hits give low values. activity change, % at 57.5 µM. 360,000 compounds, 4.7% hits; in the data active means activity change below about -50%; inconclusive means mostly about -30% to -49%; further: on the % scale 0 is the no-effect control and ±100 the full control effect
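THP-1 cells pretreated 1 hr with compounds (up to 57.5 uM final), then stimulated with LPS (250 ng/mL final) plus ATP (1.25 mM final); secreted IL-1B measured by AlphaLISA after 16 hr, decreased signal indicating inhibition.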
ClpP mod: qHTS Assay for Activators of ClpP. purified B. subtilis ClpP, FRET peptide cleavage, 20 min. 340,000 compounds, 1.9% hits. AID 651965, 2013. ATP-dependent Clp protease proteolytic subunit (Bacillus subtilis (strain 168)), P80244. Potency, µM (top dose mostly 57.5 µM), inactives show at the top dose activity change, negative = active; active means well fitted falling curve with a large enough effect; inconclusive means small, poorly fitted or top-dose-only effect; inactive means no such curve, though single readings can be large or run the other way; further: potency means the concentration at half of the fitted maximal effect; the source files actives as falling curves though it sought activators and does not explain the sign; nearly all actives have a fitted effect of over 65% in size
Target sequence (P80244 whole entry, looked up): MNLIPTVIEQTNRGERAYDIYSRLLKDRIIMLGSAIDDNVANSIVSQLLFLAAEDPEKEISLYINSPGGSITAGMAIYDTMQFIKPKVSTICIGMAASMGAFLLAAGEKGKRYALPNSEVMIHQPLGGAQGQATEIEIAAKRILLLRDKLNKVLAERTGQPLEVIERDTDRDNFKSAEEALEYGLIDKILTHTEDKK
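Buffer: 100 mM Tris/HCl pH8, 100 mM KCl, 0.05% low protease BSA, 2.5% glycerol, 0.01% Tween-20. ClpP 10 microg/mL final; 20 min RT; delta FRET normalized to ADEP and DMSO controls.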
DT40 TDP1 no CPT: qHTS for Inhibitors of human tyrosyl-DNA phosphodiesterase 1 (TDP1): qHTS in cells in absence of CPT; DT40 Tdp1-/- hTDP1 cells, no CPT, ATP luminescence, 48 h; Potency, µM (doses to about 46.2 µM), for inactives: at the top dose activity change, negative = growth inhibition, actives largely listed as inhibitors; 420,000 compounds, 15% hits; AID 686978, 2013; further: potency means the concentration at half of the fitted maximal effect; on the % scale 0 is the no-effect control and ±100 the full control effect; nearly all actives have a fitted effect of over 55% in size
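Chicken DT40 Tdp1-/- cells stably complemented with human TDP1 were seeded at 400 cells/well with DMSO in place of 20 nM camptothecin. After compound pinning, cells grew at least 48 hr at 37 °C; viability read by CellTiter-Glo luminescence.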
D3 ag: agonists of human D3 dopamine receptor | 410,000 compounds, 0.58% hits | max activation, % | D3R DiscoveRx beta-arrestin cells, luminescence, 90 min | AID 652048; in the data active means max activation above about 30%; further: 0% is about no effect
Target sequence (P35462 whole entry, looked up): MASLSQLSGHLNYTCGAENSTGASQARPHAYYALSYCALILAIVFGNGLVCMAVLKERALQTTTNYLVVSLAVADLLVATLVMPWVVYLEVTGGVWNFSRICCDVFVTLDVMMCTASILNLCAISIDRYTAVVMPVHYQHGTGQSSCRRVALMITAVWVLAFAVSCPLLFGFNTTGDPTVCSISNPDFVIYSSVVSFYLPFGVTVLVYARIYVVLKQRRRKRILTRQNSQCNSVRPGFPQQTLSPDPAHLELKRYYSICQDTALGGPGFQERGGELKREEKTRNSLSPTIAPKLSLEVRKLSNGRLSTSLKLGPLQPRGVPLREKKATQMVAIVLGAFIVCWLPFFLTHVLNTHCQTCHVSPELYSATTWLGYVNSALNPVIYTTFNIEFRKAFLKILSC
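Agonist-mode cell screen: cells plated at 1500/well and incubated overnight at 37 °C, then exposed to library compounds for 90 min at 37 °C. Detection reagent was added for 30–60 min at room temperature, and luminescence was read.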
TDP1 cell CPT: DT40-hTDP1 cell growth loss with CPT | chicken DT40 Tdp1-/-;hTDP1 cells + 20 nM CPT, ATP luminescence, 48 h | Potency, µM (titrated, usually from 46.2 µM), inactives show top-dose activity change, negative = growth inhibition, hits mostly inhibitors | 420,000 compounds, 12% hits | AID 686979; further: potency means the concentration at half of the fitted maximal effect; on the % scale 0 is the no-effect control and ±100 the full control effect; nearly all actives have a fitted effect of over 55% in size
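Chicken DT40 Tdp1-/- cells stably complemented with human TDP1 were seeded at 400 cells/well in medium containing 20 nM camptothecin, exposed to pin-transferred compounds, and grown at 37 °C for at least 48 hr. Viability was read as ATP luminescence.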
D3 antag: antagonists of human D3 dopamine receptor; 360,000 compounds, 2.5% hits; P35462; max response, negative = inhibition, %; AID 652054; D3R cells, DiscoveRx beta-arrestin luminescence, antagonist mode; hits give low values; in the data active means max response below about -50%; inconclusive means no clear call, values can overlap the other calls; further: on the % scale 0 is the no-effect control and ±100 the full control effect
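Cells expressing the human receptor were seeded at 1500 cells/well, incubated overnight at 37 degrees C in 5% CO2, then exposed to library compounds with dopamine controls for 90 minutes at 37 degrees C before luminescent detection.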
* marks the source's active call; other numbers are inactive results; ? = inconclusive; / = no result given. Unless noted, the call rests on the fitted dose curve; in most records, active means well fitted inhibition curve with a large enough effect; inconclusive means small, poorly fitted or top-dose-only effect; inactive means flat fitted curve, though single readings scatter.

SMILES	IL1B secr inh	ClpP mod	DT40 TDP1 no CPT	D3 ag	TDP1 cell CPT	D3 antag
CC(=O)c1cc(-c2ccc(F)cc2)n(CC(=O)NC2CCCCCC2)c1C	/	1%	16µM*	6	?	/
Cc1ccc(-c2ccc(=O)n(CC(=O)Nc3ccc(C(C)C)cc3)n2)cc1	/	0%	-28%	1	-7%	/
CCCCN(Cc1ccccc1)C(=O)CCN1C(=O)C2C3C=CC(C3)C2C1=O (configuration not stated)	22	/	-10%	2	-21%	23
Fc1cc(Br)ccc1Nc1c2c(nc3nc(-c4cccs4)nn13)CCCC2	/	-6%	18µM*	7	21µM*	/
C[C@H](NC[C@H](O)CP(=O)(O)Cc1ccccc1)c1ccc(Cl)c(Cl)c1	/	/	-13%	/	-2%	/
CSc1ccc(S(=O)(=O)NCC(=O)OCC(=O)N(C)C2CCCCC2)cc1[N+](=O)[O-]	-14	-3%	-2%	1	-1%	13
COc1ccc(NC(=O)C(=O)c2cn(CC(=O)N3CCCC3)c3ccccc23)cc1	125	-1%	0.23µM*	-10	0.41µM*	?
COc1cc(NC(=O)c2cc(-c3ccccc3)nc3c2cnn3C(C)C)cc(OC)c1OC	-22	5%	5.8µM*	4	13µM*	80
Cc1csc(N/N=C/c2ccc(O)c([N+](=O)[O-])c2)n1	9	1%	26µM*	-10	18µM*	-54*
CC1=NN(c2ccc(C(F)(F)F)cn2)C(=O)C1	-1	/	?	-8	23µM*	-16
CC1CCN(c2ccc(-c3cccc(NC(=O)c4ccco4)c3)nn2)CC1	-78*	/	?	2	?	1
CC1CCCC(NC(=O)c2ccc(F)c(S(=O)(=O)N3CCOCC3)c2)C1C (configuration not stated)	9	-1%	?	3	?	-5
CCc1c(C)c2cc3c(c(C)c2oc1=O)OCN(CCc1ccc(OC)c(OC)c1)C3	/	4%	?	-25	?	/
Cc1ccc(-c2nc(CSCC(=O)N3CCOCC3)c(C)o2)cc1	18	-29%	-16%	5	-3%	-9
O=C(Nc1ccc(F)c(Cl)c1)c1cc(C2CCCCN2C(=O)C2CC2)on1 (configuration not stated)	4	-1%	15µM*	-6	26µM*	-19
COc1ccccc1N1CCN(Cc2cn[nH]c2-c2ccc(F)cc2)CC1	9	-1%	?	-33	-28%	-67*
O=C(Cc1cccs1)NNC(=S)NCc1ccco1	33	/	-13%	-2	-5%	-5
COc1cccc(CN2C(=O)CN(C3CCCCC3)C(=O)C2c2ccc(OC)c(OC)c2)c1 (configuration not stated)	/	-2%	?	-16	?	/
COc1ccccc1Cc1nc2ccccc2nc1SCC(=O)N1CCC(C)CC1	/	-4%	9.2µM*	1	16µM*	/
Cc1cc(NC(=O)OC2CCCCC2)ccc1[N+](=O)[O-]	-51*	/	?	-3	-7%	-16
COc1ccccc1CN1CCCC2(CCN(C(=O)c3cc(C(F)(F)F)cc(C(F)(F)F)c3)CC2)C1	/	/	-16%	/	6%	/
CCOCCCNC(=O)C(c1ccc(Cl)cc1)N(Cc1cccs1)C(=O)c1ccc(NC(C)=O)cc1 (configuration not stated)	/	0%	16µM*	5	15µM*	/
CC(CN1CCN(C/C=C/c2ccccc2)CC1)c1ccccc1 (configuration not stated)	5	0%	-6%	-8	-7%	-26
COc1cc(C2SCC(=O)N2c2nnc(C34CC5CC(CC(C5)C3)C4)s2)cc(OC)c1OC (configuration not stated)	-55*	-2%	?	-10	18µM*	-4
COc1cccc(C#Cc2ccc3c(c2)O[C@@H](CN(C)C(=O)c2ccccn2)[C@@H](C)CN([C@H](C)CO)S3(=O)=O)c1	-4	4%	?	7	?	4
SMILES	IL1B secr inh	ClpP mod	DT40 TDP1 no CPT	D3 ag	TDP1 cell CPT	D3 antag
Cn1nnnc1NN=Cc1ccccc1	-16	0%	11%	2	2%	-10
CC(OC(=O)c1n[nH]c2ccccc12)C(=O)Nc1ccccc1[N+](=O)[O-] (configuration not stated)	6	3%	15µM*	5	?	21
CC(C)(C)OC(=O)CC[C@@H](C(=O)N1CCN(C(=O)OC(C)(C)C)CC1)n1cc(C(Cc2ccc(O)cc2)NC(=O)OC(C)(C)C)nn1 (some centres not stated)	-27	2%	16µM*	18	18µM*	56
COc1ccc2oc(=O)c(C(=O)NCCc3c(C)[nH]c4c(C)cccc34)cc2c1	/	6%	/	8	/	/
Cc1c(C)n(Cc2ccccc2)c2ccc(C(=O)N3CCN(c4ccc(F)cc4)CC3)cc12	/	-27%	16µM*	4	?	/
Cc1ccc(C)c(N2CCN(C(c3ccccc3)c3nnc(-c4ccccc4F)o3)CC2)c1 (configuration not stated)	/	-2%	23µM*	1	?	/
O=C(c1ccccc1)c1sc(Nc2ccc3c(c2)OCO3)nc1-c1ccccc1	/	2%	?	6	?	-21
CCOC(=O)C1=C(C)N(C[C@@H]2CC[C@@H](Cc3ccc(-c4ccccc4)cc3)O2)C(=O)NC1c1cccc([N+](=O)[O-])c1 (some centres not stated)	20	-1%	?	-25	?	26
COc1cc(OC)cc(-c2nnc(NC(=O)CCS(=O)(=O)c3ccc(F)cc3)o2)c1	-66*	-18%	?	-3	?	12
CCOC(=O)c1sc(NC(C)=O)nc1C	?	-1%	-25%	6	?	10
O=C1c2ccccc2C(=O)c2c1cccc2N1CCCC1	-29	-4%	8.2µM*	-2	?	2
O=[N+]([O-])c1ccc(C(O)CN2CCN(Cc3ccccc3)CC2)cc1 (configuration not stated)	14	/	7%	-23	7%	?
COC(=O)[C@]12CCCCC=C1N(CCc1ccc(OC)c(OC)c1)C(=O)[C@H](CC(=O)NCCC(C)C)C2	?	-1%	?	-13	?	?
